CHT block: inhibits the human high affinity choline transporter | CHT-expressing cells, membrane potential dye, choline response; hits give low values | B-score at 10 µM | 310,000 compounds, 0.86% hits | AID 488975;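 active means B-score over 3 SD under the library average, and starting fluorescence ratio not unusually high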;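 further: choline stimulus applied at its EC90 after an EC20 pre-addition; B-score computed on integrated fluorescence ratio after choline addition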
Target sequence (Q9GZV3 whole entry, looked up): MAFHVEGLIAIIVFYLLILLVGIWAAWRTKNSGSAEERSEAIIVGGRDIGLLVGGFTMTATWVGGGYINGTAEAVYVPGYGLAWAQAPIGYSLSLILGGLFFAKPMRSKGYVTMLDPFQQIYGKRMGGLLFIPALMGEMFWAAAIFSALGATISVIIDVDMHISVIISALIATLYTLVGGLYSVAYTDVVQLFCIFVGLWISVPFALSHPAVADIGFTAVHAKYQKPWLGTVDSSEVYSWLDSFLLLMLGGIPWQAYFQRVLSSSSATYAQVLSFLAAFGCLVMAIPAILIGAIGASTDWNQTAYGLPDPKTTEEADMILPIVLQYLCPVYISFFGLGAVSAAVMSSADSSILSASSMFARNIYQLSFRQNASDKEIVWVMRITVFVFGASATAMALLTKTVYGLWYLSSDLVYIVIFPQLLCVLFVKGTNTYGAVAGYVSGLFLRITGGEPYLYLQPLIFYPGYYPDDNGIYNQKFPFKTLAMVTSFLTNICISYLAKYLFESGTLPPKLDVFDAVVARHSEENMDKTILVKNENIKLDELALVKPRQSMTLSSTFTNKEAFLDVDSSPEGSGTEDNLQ
A1 inh: inhibitors of the anti-apoptotic protein A1, read as caspase activation. MEF A1-2A-BIM cells, Caspase-Glo 3/7 luminescence, 3 h; percent of clofoctol response, vehicle zero. caspase activation, % (concentration not given with the values). 330,000 compounds, 0.066% hits. AID 2462;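 active means over half of replicate activation scores above 10%, or exactly half above 10 with the replicate mean above 10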
NALP1 yeast inh: blocks the NALP1 inflammasome reconstituted in yeast | S. cerevisiae NALP1/ASC/caspase-1 growth, X-gal OD620, 72 h | inhibition, % at 10 µM | 280,000 compounds, 0.61% hits; in the data active means inhibition mostly above about 24%, no sharp cut-off; inactive means mostly below about 32%
Mot1-301 SUMO: SUMOylation pathway inhibition by Mot1-301 growth rescue; S. cerevisiae Mot1-301 growth rescue, ATP luminescence, 38.5C; percent above DMSO median, 100 means doubled; 320,000 compounds, 1% hits; growth rescue, % at 18.8 µM;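 active means every valid replicate shows activation above 250% relative to neutral control wells; inactive means the rest, any valid replicate at or below 250%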;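 further: OY570 slx delta 5 strain wells were the positive control but not used for scaling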
NLRP3 yeast inh: blocks the NALP3 inflammasome reconstituted in yeast; Yeast reconstituted NLRP3/ASC/caspase-1, beta-gal luminescence, 24 h; inhibition, % at 10 µM; 330,000 compounds, 0.39% hits;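 active means inhibition of 50% or more; inactive means inhibition below 50%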;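 further: plate controls were induced DMSO wells for no effect and uninduced yeast grown without galactose for full effect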
CHT allo act: allosteric activators of human choline transporter CHT | Q9GZV3 | CHT-expressing cells, membrane potential dye, choline EC20; hits give high values; LV-AA mutant CHT in HEK293 cells | B-score at 10 µM | 310,000 compounds, 0.49% hits | AID 488977;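 active means initial fluorescence not abnormally high and integrated response B-score, plate-corrected, over 3 SD above library mean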
Mot1 SUMO dose: yeast SUMO pathway inhibition in dose response; S. cerevisiae Mot1-301 galactose growth, ATP luminescence, 24 h; -100 = growth of slx-deleted rescue strain; shares compounds with Mot1-301 SUMO; 2,300 tested, under 10 active; growth activity, percent, % at 42 µM;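 active means Signal drops as the depositor expects, and the fitted half-maximal dose is no more than ten times the top valid tested dose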;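 further: more negative values mean stronger growth rescue toward the control strain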
The depositor's hits bear a star; i = inactive; x = not tested or not shown; + = active, no number; [ ] = dose if it differs, or a comment. Compounds with a hit are over-represented: about 3% of the library has one in this group of screens.

SMILES | CHT block | A1 inh | NALP1 yeast inh | Mot1-301 SUMO | NLRP3 yeast inh | CHT allo act | Mot1 SUMO dose
CC(C)CCOCc1nc2sc3c(c2c(=O)[nH]1)CCC(C)C3 (centres undefined) | i | -1.0 | 6.6 | 593.2* | 22.6 | i | -0.2
Cc1c(C)c2c(c(C)c1O)CCC(C)(C(=O)O)O2 (centres undefined) | i | 0.3 | x | 548.1* | -8.6 | i | -0.5
CC(C)(C)c1ccc(C(=O)COC(=O)CN2C(=O)NC3(CCCC3)C2=O)cc1 | i | 0.5 | 2.0 | 522.3* | 6.2 | i | -0.3
Cc1csc2nc(O)c(C(=O)NCCCc3ccccc3)c(=O)n12 | i | 0.2 | x | 8.1 | 44.9 | i | x
CCCCCOC(=O)C1=C(C)Nc2nnnn2C1c1ccccc1Cl (centres undefined) | i | 0.3 | 11.0 | x | 19.2 | i | x
CC(C)c1ccc(NC(=O)CCN2C(=O)[C@@H]3Cc4ccccc4CN3C2=O)cc1 | i | -0.4 | 26.1 | 160.5 | 12.0 | i | x
Cc1sc(NC(=O)CSC2=NCCS2)nc1-c1ccccc1 | i | 3.2 | 15.2 | 722.2* | 2.0 | i | -0.7
O=[N+]([O-])c1ccc(-c2csc(N3CCc4ccccc4C3)n2)cc1 | i | 0.1 | 14.0 | 366.7* | 8.2 | i | -0.2
Cc1cccc(C)c1NC(=O)Cn1nc(-c2ccc(Cl)s2)ccc1=O | i | -0.5 | 5.0 | 6.9 | 6.6 | i | x
CCCc1cc(C(=O)N2CCCC(C(=O)c3ccc(Cl)cc3)C2)n(C)n1 (centres undefined) | i | 0.6 | 16.7 | -7.8 | 14.9 | i | x
O=C(NNC(=O)C1CC1)c1ccc(-c2ccccc2)cc1 | i | -1.1 | -2.4 | -9.0 | 8.9 | i | x
O=C(NCCCn1ccnc1)c1ccc(Cl)cc1 | i | 0.6 | 3.0 | 574.2* | 4.1 | i | 0.7
Cc1nnc(NC(=O)c2cccc(S(=O)(=O)N3CCCC3)c2)s1 | i | 0.5 | 15.6 | 575.8* | -2.1 | i | 0.6
CC1c2cc3c(cc2CCN1C(=O)c1cccc(F)c1)OCCCO3 (centres undefined) | i | -1.1 | -3.2 | 66.9 | -7.3 | i | x
COCCN(C(=O)c1csnn1)C(C(=O)NC1CCCCC1)c1ccccc1F (centres undefined) | i | 0.1 | 22.8 | -1.8 | 26.9 | i | x
COC(=O)/C=C1\SC(=NC(=O)c2ccc(-c3ccccc3)cc2)NC1=O | x | -0.4 | x | 20.9 | 19.7 | x | x
C/C(=N\NC(=O)Cc1csc(N2CCOCC2)n1)c1ccccc1 | i | -0.3 | 48.4 | 475.7* | 0.7 | i | -0.1
C[C@H]1CN([C@@H](C)CO)C(=O)c2cccc(NS(=O)(=O)c3cn(C)cn3)c2O[C@H]1CN(C)S(C)(=O)=O | x | 0.7 | x | 0.4 | 7.5 | x | x
COc1ccc(NC(=O)CSc2nc(N)c(C(=O)Nc3ccc(N(C)C)cc3)s2)cc1 | i | -0.3 | 15.8 | -10.8 | 4.9 | i | x
CC(C)c1ccc(NC(=S)NNC(=O)c2cccnc2)cc1 | i | 0.9 | 0.1 | 61.1 | 31.7 | i | x
C=CCn1c(-c2ccc(OC)cc2)nc2ccccc21 | i | 0.7 | x | 396.4* | 21.4 | i | 0.0
CCn1nc(C(=O)OCc2cccc(S(=O)(=O)N(C)C)c2)c2ccccc2c1=O | i | -1.0 | x | 849.8* | 10.5 | i | -0.6
O=C(C1CCCO1)N(c1cccc(Cl)c1)C1C=CS(=O)(=O)C1 (centres undefined) | i | 0.5 | -6.3 | 73.3 | 18.8 | i | x
COc1cccc(C(=O)NCc2ccc(-c3nc4ccccc4s3)cc2)c1 | i | -0.7 | 17.2 | 374.6* | 9.3 | i | 0.2
NC1=NC(=Nc2ccc(S(N)(=O)=O)cc2)c2ccccc21 | i | 0.6 | -22.2 | 419.0* | -20.9 | i | 0.3[21 µM]
SMILES | CHT block | A1 inh | NALP1 yeast inh | Mot1-301 SUMO | NLRP3 yeast inh | CHT allo act | Mot1 SUMO dose
COC(=O)CSc1nc2ccc(NC(=O)c3ccccc3C(=O)N3CCOCC3)cc2s1 | i | -0.3 | 20.9 | -0.7 | 1.5 | i | x
O=C(N/N=C/C(Br)=C/c1ccccc1)c1ccccc1F | i | -6.3 | 24.0 | -18.5 | 27.7 | i | x
CS(=O)(=O)c1ccc(C(=O)Nc2ccc(N3CCOCC3)cc2)c(Cl)c1 | i | -0.2 | -3.7 | -19.1 | -10.8 | i | x
CCOc1ccc(C)cc1S(=O)(=O)n1nc(C)cc1C | i | -0.1 | 19.8 | 477.2* | 9.8 | i | -0.4
Cc1ccc(N/C=C/C(=O)c2ccc(C)cc2)cc1 | i | -3.5 | -2.7 | 44.0 | 18.4 | i | x
N#C/C(=C\c1ccc(O)c(O)c1)C(=O)Nc1ccccc1 | i | -1.9 | x | 369.4* | 34.9 | i | -0.7
O=C1NC[C@H](CC2CCCCC2)N(CCc2cccc(F)c2)C1=O | i | -0.7 | x | -6.3 | 12.4 | i | x
O=C(COc1cccnc1[N+](=O)[O-])Nc1ccc2c(c1)CCC2 | i | -0.1 | x | 811.0* | 19.5 | i | 0.2[21 µM]
COc1cc(/C=N/n2c(C3CCCCC3)n[nH]c2=S)cc(OC)c1O | i | -0.7 | -5.9 | 400.4* | 16.0 | i | 1.4
CC(NC(=O)c1ccccc1Br)C1CC2CCC1C2 (centres undefined) | i | -0.3 | x | -3.4 | 22.6 | i | x
O=C(Cn1nnc(-c2ccccc2)n1)Nc1cccc(S(=O)(=O)N2CCCC2)c1 | i | -0.4 | x | x | 11.5 | i | x
Cc1nc(-c2cccc(S(=O)(=O)N3CCOCC3)c2)cs1 | i | 0.5 | 19.1 | 730.1* | -7.3 | i | -0.3
O=C(Nc1nonc1NC(=O)c1cccs1)c1cccs1 | i | -0.3 | 39.2 | -6.5 | 6.3 | i | x
CCCn1c(N)cc(=O)n(CCC)c1=O | i | 0.1 | 2.6 | 792.1* | -7.1 | i | 0.0
COc1ccc2c(c1)oc(=O)c1ccccc12 | i | 0.1 | 4.5 | -16.3 | 23.3 | i | x
CCC(=O)OCCNc1cc(Sc2nc3ccccc3s2)c2nonc2c1[N+](=O)[O-] | i | 3.2 | 6.2 | 143.2 | 32.0 | i | x
CCN(CC)C(=O)[C@H]1CC(CC(=O)NCCCOC)C(=O)N2CCc3c([nH]c4ccccc34)[C@]12C (some centres undefined) | x | 0.0 | x | -17.1 | 3.9 | x | x
CN(C)c1ccc(C(=O)N2CCNC(=O)C2CC(=O)Nc2ccc(F)cc2)cc1 (centres undefined) | i | -0.4 | 12.0 | 273.7 | 1.8 | i | x
O=[N+]([O-])c1c(NCCCO)cc(Sc2nc3ccccc3s2)c2nonc12 | i | -0.2 | 22.4 | 782.3* | 18.3 | i | -1.8
CCS(=O)(=O)c1nc(S(=O)(=O)c2ccc(Cl)cc2)c(N2CCc3ccccc3C2)s1 | i | 0.0 | 20.4 | 444.2* | 4.5 | i | 0.4

Bioassay records from PubChem.
